Inconclusive results are not listed. Active and inactive are the calls of the source. Calls follow the shape of the dose curve; as a rule, active = well fitted curve in the direction sought with a large enough effect in the repeat runs; inconclusive = weak or mixed curves; inactive = no such curve, though single readings can be large; an effect the other way counts as inactive or inconclusive.
Assay: qHTS assay to identify small molecule agonists of the retinoic acid receptor (RAR) signaling pathway (AID 1159553); also: potency is read from the fitted curve at half-maximal effect
Settings: C3RL4 RARE luciferase reporter, agonist, 6 h; series mostly up to 73.3 µM; activation: at the top concentration
Method in brief: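 Quantitative high-throughput format: the Tox21 10K library was tested on C3RL4 RARE-luciferase cells for 6 hr at 37 C and 5% CO2, with luminescence measured after a 30 min room-temperature reagent step.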
% is scaled to controls: 0 for no effect and ±100 for the full control effect.

SMILES	activation	Potency
COc1ccccc1OC	0.335% (inactive)	–
C=C(C)[C@H]1CN[C@H](C(=O)O)[C@H]1CC(=O)O	0.225% (inactive)	–
CCSC(=O)Cl	0.169% [at 94.8 µM] (inactive)	–
CCN1CCCC1CNC(=O)C(O)(c1ccccc1)c1ccccc1 (stereo unspecified)	0.208% (inactive)	–
O=C(O)C(F)(F)C(F)(F)C(F)(F)C(F)(F)C(F)(F)C(F)(F)F	-0.306% (inactive)	–
CCOP(=O)(CN(CCO)CCO)OCC	1.01% (inactive)	–
CCC(C)C(C)(COC(N)=O)COC(N)=O (stereo unspecified)	-2.52% (inactive)	–
CC(=O)CN(CC(C)=O)N=O	0.532% (inactive)	–
CON(C)C(=O)Nc1ccc(Br)c(Cl)c1	–	21.7 µM (active)
CCCCCCCC(=O)Cl	-1.82% [at 94.8 µM] (inactive)	–
C=CC=O	-0.359% [at 94.8 µM] (inactive)	–
COc1cccc(C=O)c1	-0.371% (inactive)	–
ClCOCCl	-0.602% [at 94.8 µM] (inactive)	–

Assay: qHTS assay to identify small molecule antagonists of the estrogen related receptor (ERR) signaling pathway - cell viability counter screen (AID 1224818);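 also: viability measured after 17.5 h of compound exposure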
Settings: ERR reporter cell line viability counter screen; series mostly up to 46.1 µM; viability change, negative = cytotoxic: at the top concentration
Method in brief: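 Quantitative high-throughput viability counter screen in ERR cells. Compounds (DMSO) incubated 17.5 h at 37 C; read-out was CellTiter-Fluor fluorescence.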

SMILES	viability change, negative = cytotoxic
Cc1ccc(S(=O)(=O)N[C@@H](CCCCN)C(=O)CCl)cc1	-2.66% (inactive)
CCCN1CCC[C@@H]2Cc3nc(N)ncc3C[C@H]21	0.226% (inactive)
C=C(C)[C@H]1CN[C@H](C(=O)O)[C@H]1CC(=O)O	11% (inactive)

Reference: PubChem BioAssay (Tox21)
